This is part of a sample that, as a whole, favours compounds with a hit. Of some 83,000 tested, about 20% had one in any assay.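 The test compound was applied at a single concentration to cells in 96-well plates for 48 hours, and percent growth was recorded.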 A number with no mark means an inactive call. Activity calls are given as the source filed them.

The subject of the assay is HS 578T breast. The experiment in a line: NCI-60 one-dose screen, 48 h (100 = growth as untreated, 0 = no growth, -100 = all killed). The settings on record: 10 µM. On the procedure:
Growth inhibition of the HS 578T human tumor cell line is measured as a screen for anti-cancer activity. Cells are grown in 96 well plates and exposed to the test compound for 48 hours. Compounds are tested at a single concentration, which is 10^-5 M for most compounds. The reported endpoint is percent growth (GI% or GIPRCNT), where numbers from 0 - 100% represent growth inhibition, and numbers from -100% - 0 represent cell death. For example, a value of 40 represents 60% growth inhibition. A value of 0 means no net growth occurred over the course of the experiment. A value of -40 indicates 40% of cells at the beginning of the experiment died by the end of the experiment. A value of -100 means all cells are dead at the end of the experiment.
NCI-60 Human Tumor Cell Lines Screen was performed using the standard one-dose NCI protocol, which is described in more detail at https://dtp.cancer.gov/discovery_development/nci-60/default.htm.
Compounds with GIPRCNT values below 10 were considered active. Activity score was based on GIPRCNT using the following formula: […]
Score is 0 for GIPRCNT values of 100 or above, 50 for GIPRCNT values of 0, and 100 for GIPRCNT values of -100.
For the compound `COc1ccc(OC)c(Nc2nc(-c3c(C)nc4sccn34)cs2)c1`, the growth was 73.1%. As to `O=C(NC1CC1)c1ccc(-c2nc3ccc4[nH]ncc4c3c3c2CCCC3)cc1`, the growth is 4.47% (active). For the compound `COc1cc2c(cc1C)NC(=O)/C2=C\c1c[nH]c2ccccc12`, the growth is 75.2%. Regarding `COc1cc(C(=O)/C=C/c2cn(-c3ccccc3)nc2-c2cccc(Nc3ccnc4cc(Cl)ccc34)c2)cc(OC)c1OC`, the growth is 102%. The value for `Cc1ccc(Nc2nc(NCCO)c3ccccc3n2)cc1C` was 36.1%; that for `COc1cccc(/C=N/N=C(N)N)c1` was 113%; that for `CC(=O)OC1Oc2cc(C)c(C)cc2-c2oc(=O)c(-c3ccc(F)cc3)cc21` (stereo not given) was 60.5%.

With `COc1ccc(C2CC(c3ccc(Nc4ccnc5cc(Cl)ccc45)cc3)=NN2c2ccccc2)cc1` (stereo not given), the growth was 105%.

For `FC(F)(F)C1=NNC(c2ccc3ccccc3c2)=NN1`, the growth was 95.9%. The value for `COc1cc(/C=C/c2ccc3c(Br)cc(Br)c(O)c3n2)ccc1O` was 3.67% (active).

Regarding `CCCCc1n(Cc2ccc3ccccc3n2)cc[n+]1Cc1ccc2ccccc2n1`, the growth was 41.5%. The value for `Cc1ccc(/C=C/C(=N/N=C(N)N)c2ccccc2)cc1` was -5.3% (active).

Consider `FC1(F)CCN(Cc2c[nH]c3cc(Cl)ccc23)C[C@H]1CCc1ccccc1`, for which the growth was 56.6%. The result for `Fc1ccc2nc(-c3ccc(-c4noc(-c5ccc(Cl)cc5)n4)cc3)[nH]c2c1` reads 108%; that for `O=C(/C=C/c1cn(-c2ccccc2)nc1-c1cccc(Nc2ccnc3cc(Cl)ccc23)c1)c1ccc2c(c1)OCO2`, 105%; that for `O=C1Cc2c([nH]c3ccc([N+](=O)[O-])cc23)-c2ccccc2N1`, 25.6%. Consider `COc1cccc(OCC(O)CN2CCN(c3ccccc3)CC2)c1` (stereo not given), for which the growth was 117%.

Turning to `O=C(Nc1ccc2ncnc(Nc3ccc(F)c(Cl)c3)c2c1)c1cccs1`, the growth is 72.2%. In the case of `CCN(C)CCCOc1ccc(/C(=C(\C)Cc2cccc(OC)c2)c2ccc(OC(C)=O)cc2)cc1`, the growth is 94%.

As for `COCCOCCOCc1n(Cc2ccc3ccccc3n2)c2ccccc2[n+]1Cc1ccc2ccccc2c1`, the growth is 20.3%. The value for `COC(=O)C(CCC(=O)CCl)N1C(=O)c2ccccc2C1=O` (stereo not given) was 85.3%; that for `Nc1cccc(S(=O)(=O)c2cccc(N)c2)c1` was 118%; that for `C#CCNC(=S)N/N=C(\C)c1ccccn1` was 70.2%. In the case of `N#CC1=C(N)Oc2nc[nH]c(=O)c2C1c1cccs1` (stereo not given), the growth is 112%. The result for `COc1cc(Cn2c(-c3ccccc3)cc3c2-c2oncc2CC3)cc(OC)c1OC` reads -1.69% (active). The value for `Fc1ccc(-c2ccnc3nc(-c4ccncc4)nn23)cc1` was 113%.

Regarding `CCOC(=O)c1ccc(N(CCC(=O)O)C(C)=O)cc1`, the growth is 114%. Consider `CN1CCN(Cc2ccc(NC(=O)c3cncc(C#Cc4ncc5cnccn45)c3)cc2C(F)(F)F)CC1`, for which the growth is 52.2%. The value for `COc1ccc(-c2oc(=O)ccc2-c2cc(OC)c(OC)c(OC)c2)cc1F` was 86.4%; that for `Cc1cc(C)c2c(n1)sc1c(Nc3ccc(OCc4ccccc4)cc3)ncnc12` was 108%.

Take `O=C(Nc1cccc(Cl)c1)Nc1cc(C(F)(F)F)ccc1Cl`: the growth is 55.9%. The value for `CCCCCNCCCCCNc1cc(OC)cc2cccnc12` was 102%; that for `CN1CCN(Cc2ccc(NC(=O)c3cncc(C#Cc4cnc5cccnn45)c3)cc2C(F)(F)F)CC1` was -17.3% (active). The value for `CN(C)c1ccc(/C=N/Nc2nnc3n2N=C(c2ccc(Cl)cc2)CS3)cc1` was 92%. The value for `COc1cc(-c2nc(-c3nc4cc(C(=O)c5ccccc5)ccc4[nH]3)cc3c2[nH]c2ccccc23)cc(OC)c1OC` was 95.7%. `CCCc1n(Cc2ccc3ccccc3c2)c2ccccc2[n+]1Cc1ccc2ccccc2c1`: the growth is -8.47% (active).

For the compound `Cc1nn(-c2ccc(Cl)cc2)c(=O)n1CCN1CCOCC1`, the growth is 42.7%. The result for `N#Cc1c(N)c(C(=O)c2ccc3c(c2)OCCO3)n2c1CCCC2` reads 36.3%; that for `CCN(CC)CCCC(C)Nc1cnc(C(=O)Nc2cc(C)cc3cccnc23)cn1` (stereo not given), 79.9%.

With `COc1cccc2nc(Nc3cccc(NC(=O)c4cc(N5CCOCC5)cc(C(F)(F)F)c4)c3)ccc12`, the growth is 67%.

These data come from PubChem BioAssay (NCI).
